The list is not random: actives were taken first. Their share in the collection is about 2.3%.
GLD-1 TGE inh: GLD-1-TGE RNA interaction inhibition (C. elegans). purified GLD-1 + fluorescein TGE RNA, fluorescence polarization. inhibition, % at 5.96 µM. AID 2280. hit rate 0.44% among 320,000;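 active means percent inhibition above a per-plate cutoff, the plate mean of test compounds plus 3 SD, cut at about 30% in these data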;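 further: 0% = DMSO wells with GLD-1 and probe and 100% = wells lacking GLD-1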
Bim-Mcl-1: inhibitors of Bim-Mcl-1 interaction, human | Q07820 | Bead-based flow cytometry, Bim peptide-Mcl-1 binding | inhibition, % at 10 µM | hit rate 0.1% among 190,000 | AID 1009; in the data active means inhibition above about 40%;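 further: 0% = no compound tracer wells and 100% = peptide blocker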
Target sequence (Q07820 whole entry, looked up): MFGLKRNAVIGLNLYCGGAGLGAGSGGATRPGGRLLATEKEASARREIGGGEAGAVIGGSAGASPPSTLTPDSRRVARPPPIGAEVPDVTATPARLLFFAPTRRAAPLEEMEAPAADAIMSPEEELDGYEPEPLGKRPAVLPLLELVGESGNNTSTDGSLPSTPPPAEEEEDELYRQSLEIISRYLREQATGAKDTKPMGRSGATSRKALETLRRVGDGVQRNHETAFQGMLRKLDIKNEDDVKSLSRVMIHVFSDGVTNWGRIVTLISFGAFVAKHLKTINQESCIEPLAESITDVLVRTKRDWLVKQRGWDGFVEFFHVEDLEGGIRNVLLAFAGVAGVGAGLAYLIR
Bcl-xL primary: blocks human Bcl-xL binding to Bim BH3 peptide | Q07817 | GST-Bcl-xL / FITC-Bim BH3 peptide fluorescence polarization | inhibition, % at 10.9 µM | hit rate 0.7% among 320,000 | AID 2129;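 active means inhibition above the mean of all tested compounds plus 3 SD, cutoff set per campaign, cut at about 30% in these data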;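 further: 0% = DMSO wells and 100% = unlabeled Bim-BH3 peptide competitor; inhibitors lower millipolarization by displacing the labeled peptide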
Target sequence (Q07817 whole entry, looked up): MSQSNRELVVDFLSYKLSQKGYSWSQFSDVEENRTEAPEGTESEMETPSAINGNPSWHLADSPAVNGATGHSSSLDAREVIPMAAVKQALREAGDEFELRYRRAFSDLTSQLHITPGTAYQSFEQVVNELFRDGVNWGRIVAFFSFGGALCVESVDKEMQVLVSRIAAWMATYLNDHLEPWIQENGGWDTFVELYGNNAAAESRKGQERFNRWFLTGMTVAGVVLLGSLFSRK
MCL1 BIM primary: MCL1-BIM-BH3 interaction inhibition (human). Q07820. GST-MCL1 / FITC-Bim-BH3 fluorescence polarization. inhibition, % at 10.9 µM. hit rate 0.68% among 320,000. AID 2057;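 active means inhibition above the mean inhibition of all tested compounds plus 3 SD, set per campaign, cut at about 40% in these data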;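 further: 0% = DMSO wells and 100% = unlabeled Bim-BH3 peptide control; higher means more loss of mP so more displacement of Bim peptide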
Mcl1 Bid PPI: Mcl-1/Bid interaction inhibition; hit rate 0.97% among 220,000; AID 1021; inhibition, % at 21.7 µM; Q07820; TR-FRET Mcl-1/Bid-Dy647 peptide binding, 1536-well;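 active means compounds that cut the binding signal by more than half at the single screening dose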;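 further: His-tagged Mcl-1 with europium anti-His antibody binding Bid BH3 peptide; 0% = Mcl-1 plus peptide wells and 100% = peptide-only wells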
Mcl1 Noxa PPI: disrupts binding of human Mcl-1 to Noxa peptide; Q07820; TR-FRET Mcl-1/Noxa peptide binding, 2 h; inhibition, % at 21.7 µM; hit rate 1.5% among 220,000; AID 1022;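 active means compounds that cut the protein-peptide binding signal by more than 50% relative to plate controls in a single-dose test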;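 further: His-tagged Mcl-1 with rhodamine Noxa BH3 peptide and terbium anti-His antibody; 0% = Mcl-1 plus Noxa peptide wells and 100% = peptide-only wells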
Numbers without * were called inactive.

Cc1noc(NS(=O)(=O)c2ccc(NC(=O)CSc3nc4ccccc4s3)cc2)c1C was read as GLD-1 TGE inh 6, Bim-Mcl-1 2, Bcl-xL primary 12, MCL1 BIM primary 10, Mcl1 Bid PPI 9 and Mcl1 Noxa PPI 64*.
For COc1ccc(N2C(=O)CC(NC34CC5CC(CC(C5)C3)C4)C2=O)c(OC)c1 (stereo not drawn) the results were GLD-1 TGE inh 3, Bim-Mcl-1 1, Bcl-xL primary 9, MCL1 BIM primary 1, Mcl1 Bid PPI 57* and Mcl1 Noxa PPI 33.
`CCCCC1=CC2=C(c3ccco3)C(=O)C(C)(OC(=O)c3ccc(OC)cc3)C(=O)C2=CN1Cc1ccccc1` (stereo not drawn) gave GLD-1 TGE inh 44*, Bcl-xL primary 37*, MCL1 BIM primary 32, Mcl1 Bid PPI -29 and Mcl1 Noxa PPI 20.
`COc1c(Br)cc([N+](=O)[O-])c(OC)c1C(=O)NC(=O)Nc1nc(C)cc(C)n1` gave GLD-1 TGE inh 3, Bcl-xL primary 5, MCL1 BIM primary 8, Mcl1 Bid PPI -9 and Mcl1 Noxa PPI -2.
`C=CCSc1nc2c(sc3nc(C)cc(C)c32)c(=O)[nH]1` gave GLD-1 TGE inh 0, Bim-Mcl-1 1, Bcl-xL primary 14, MCL1 BIM primary 13, Mcl1 Bid PPI -5 and Mcl1 Noxa PPI 57*.
For COc1cc(C(=O)Nc2ccc3c(c2)C(=O)c2ccccc2C3=O)cc(OC)c1OC the results were GLD-1 TGE inh 7, Bim-Mcl-1 -2, Bcl-xL primary 5, MCL1 BIM primary -4, Mcl1 Bid PPI 77* and Mcl1 Noxa PPI 85*.
COc1cc(SC)ccc1C(=O)N1CCN(S(=O)(=O)/C=C/c2ccccc2)CC1 was read as GLD-1 TGE inh -1, Bcl-xL primary 3 and MCL1 BIM primary 8.
Screening N=C1S/C(=C\c2ccco2)C(=O)N1c1ccc2c(c1)OCO2 returned GLD-1 TGE inh -3, Bim-Mcl-1 4, Bcl-xL primary 10, MCL1 BIM primary 21, Mcl1 Bid PPI 39 and Mcl1 Noxa PPI 84*.
CCCn1c(=O)c2sccc2n2c(CCCC(=O)NC3CCN(Cc4ccccc4)CC3)nnc12 was read as GLD-1 TGE inh 0, Bcl-xL primary 3 and MCL1 BIM primary 4.
`COc1cccc(CN2CCSCC2)c1` gave GLD-1 TGE inh -2, Bim-Mcl-1 0, Bcl-xL primary 3, MCL1 BIM primary 0, Mcl1 Bid PPI 62* and Mcl1 Noxa PPI 41.
For CCN(CC)S(=O)(=O)c1ccc(C)c(NC(=O)CN2CCN(C)CC2)c1 the results were GLD-1 TGE inh -3, Bcl-xL primary 6, MCL1 BIM primary -4, Mcl1 Bid PPI 65* and Mcl1 Noxa PPI 33.
Screening O=C(NCc1ccc2c(c1)OCO2)c1cc2c(s1)CSC2 returned GLD-1 TGE inh 4, Bim-Mcl-1 -2, Bcl-xL primary 0, MCL1 BIM primary 3, Mcl1 Bid PPI -25 and Mcl1 Noxa PPI 21.
Screening O=C(Cn1ccc2ccccc2c1=O)NCC(=O)Nc1ccc(F)cc1F returned GLD-1 TGE inh 6, Bcl-xL primary 1 and MCL1 BIM primary 1.
For COc1ccc(-c2nn(-c3ccccc3)cc2C(=O)NC2CCCCC2C)cc1 (stereo not drawn) the results were GLD-1 TGE inh -1, Bcl-xL primary 0 and MCL1 BIM primary -1.
`CCC(C)[C@H](NC(=O)Nc1ccccc1F)C(=O)O` (stereo partly drawn) gave GLD-1 TGE inh 4, Bcl-xL primary 8, MCL1 BIM primary 8, Mcl1 Bid PPI 85* and Mcl1 Noxa PPI 11.
For O=C(CCN1C(=O)/C(=C/c2ccccc2)SC1=S)NNC(=O)c1cccnc1 the results were GLD-1 TGE inh 5, Bim-Mcl-1 0, Bcl-xL primary 5, MCL1 BIM primary 5, Mcl1 Bid PPI -1 and Mcl1 Noxa PPI 19.
CC1(C)CC(CC(=O)O)(c2ccccc2)CCO1 (stereo not drawn) was read as GLD-1 TGE inh 10, Bim-Mcl-1 0, Bcl-xL primary 5, MCL1 BIM primary 5, Mcl1 Bid PPI 66* and Mcl1 Noxa PPI -19.
CC(=O)c1c(O)c2ccccc2n(C)c1=O was read as GLD-1 TGE inh -7, Bim-Mcl-1 0, Bcl-xL primary 4, MCL1 BIM primary -2, Mcl1 Bid PPI -21 and Mcl1 Noxa PPI 51*.
O=C(CCCC(=O)c1ccccc1)Nc1ccc(O)cc1 was read as GLD-1 TGE inh 3, Bcl-xL primary 4 and MCL1 BIM primary 8.
O=C(O)CCCN1C(=O)/C(=C/c2cn(-c3ccccc3)nc2-c2cccs2)SC1=S was read as Bim-Mcl-1 -1, Mcl1 Bid PPI 78* and Mcl1 Noxa PPI 87*.
S=c1[nH]nc(-c2cccs2)n1/N=C/c1c(Cl)cccc1Cl was read as GLD-1 TGE inh 3, Bim-Mcl-1 -7, Bcl-xL primary -25, MCL1 BIM primary -22, Mcl1 Bid PPI -10 and Mcl1 Noxa PPI 56*.
`COc1ccc(OC(C)C(=O)Nc2cccc(OC)c2)cc1` (stereo not drawn) gave GLD-1 TGE inh 12, Bim-Mcl-1 -2, Bcl-xL primary -2, MCL1 BIM primary -1, Mcl1 Bid PPI 4 and Mcl1 Noxa PPI -3.
COC(=O)CCCn1nc(NC(=O)c2ccco2)cc1C was read as GLD-1 TGE inh -5, Bcl-xL primary 4 and MCL1 BIM primary -2.
CCc1cccc(NC(=O)C2CCN(S(=O)(=O)c3ccc4c(c3)NC(=O)CO4)CC2)c1 was read as GLD-1 TGE inh 6, Bcl-xL primary 6 and MCL1 BIM primary 7.
Screening CCOC(=O)C1CCCN(Cc2c(C(=O)N3CCOCC3)nc3ccccn23)C1 (stereo not drawn) returned GLD-1 TGE inh 0, Bim-Mcl-1 -1, Bcl-xL primary 2, MCL1 BIM primary 5, Mcl1 Bid PPI -70 and Mcl1 Noxa PPI 8.
Cc1cccc(NC(=O)CSc2nnc(CNC(=O)c3ccco3)n2C)c1C was read as GLD-1 TGE inh -2, Bcl-xL primary 2 and MCL1 BIM primary 0.
C=CCn1c(=O)/c(=C/c2ccc(O)cc2)s/c1=C(/C#N)c1nnc2n1CCCCC2 was read as GLD-1 TGE inh -122, Bim-Mcl-1 1, Bcl-xL primary -26, MCL1 BIM primary -51, Mcl1 Bid PPI -75 and Mcl1 Noxa PPI 6.
Cn1cc(CCC(=O)N2CCCC(N3CCN(c4ccccc4F)CC3)C2)cn1 (stereo not drawn) was read as GLD-1 TGE inh 2, Bcl-xL primary 2 and MCL1 BIM primary 5.
Screening O=C(Cc1cccs1)Nc1ccc(S(=O)(=O)N2CCCC2)cc1 returned GLD-1 TGE inh 3, Bim-Mcl-1 0, Bcl-xL primary 4, MCL1 BIM primary 21, Mcl1 Bid PPI -19 and Mcl1 Noxa PPI 63*.
For COC(=O)CCCC(=O)N1CCCC(CCC(=O)NCc2ccc(F)c(F)c2)C1 (stereo not drawn) the results were GLD-1 TGE inh -7, Bim-Mcl-1 -1, Bcl-xL primary -1, MCL1 BIM primary -13, Mcl1 Bid PPI -1 and Mcl1 Noxa PPI 6.

Compound activity (PubChem)
